Inconclusive results are not listed. Calls of active or inactive are those of the source. Unless noted, calls come from the whole dose curve; as a rule, active = well fitted curve in either direction with a large enough effect (not every such curve was filed as active); inconclusive = small, poorly fitted or top-dose-only effect, or another doubt; inactive = flat fitted curve, though single readings scatter.
Key:
[1] = AP1 Signaling Pathway (AID 357); conditions: ME-180 AP-1-bla reporter, EGF-induced, beta-lactamase ratio, 5 h; at 7.69 µM (top of the series) unless noted;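 note: ME-180 reporter cells stimulated with EGF at its EC50 level; % is set by controls: 0 for no effect and ±100 for the full control effect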
In short: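 AP-1-bla ME-180 cells, Opti-MEM + 0.5% dialyzed FBS, plated overnight 37 °C. Cpd titration + EC50 EGF, 5 h 37 °C. CCF4 2.5 h RT; ex 405, em 460/530 ratio → %activity, AC50.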

[2] = target: Cytochrome P450 1A2 (Homo sapiens) (UniProt P05177); assay: p450-cyp1a2 (AID 410; calls by dose curve; note: potency is the fitted concentration of half-maximal effect;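 for activity change, negative = inhibition: -100% = full effect of reference inhibitor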)
Chain of Cytochrome P450 1A2 (Homo sapiens) (P05177 whole entry, looked up): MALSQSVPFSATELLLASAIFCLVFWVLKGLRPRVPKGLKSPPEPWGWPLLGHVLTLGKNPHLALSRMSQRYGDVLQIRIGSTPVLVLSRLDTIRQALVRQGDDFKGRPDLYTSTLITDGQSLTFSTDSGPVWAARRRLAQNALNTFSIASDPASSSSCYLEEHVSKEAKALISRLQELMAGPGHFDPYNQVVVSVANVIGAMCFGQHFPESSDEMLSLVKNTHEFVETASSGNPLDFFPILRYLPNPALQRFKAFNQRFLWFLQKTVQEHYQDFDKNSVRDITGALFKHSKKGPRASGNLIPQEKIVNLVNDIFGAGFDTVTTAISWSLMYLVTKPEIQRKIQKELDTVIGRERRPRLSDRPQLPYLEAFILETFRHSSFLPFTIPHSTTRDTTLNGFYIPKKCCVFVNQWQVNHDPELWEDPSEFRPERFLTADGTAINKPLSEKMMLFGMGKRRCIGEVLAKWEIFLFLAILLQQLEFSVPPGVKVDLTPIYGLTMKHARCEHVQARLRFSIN
In short: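 Read-out is luminescence from luciferin produced by CYP1A2 demethylation of Luciferin-ME (100uM, at Km). Detection reagent stopped the 60 min NADPH-dependent reaction; signals were normalized to 57 uM furafylline.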

[3] = NFAT Signaling Pathway (AID 444); conditions: Jurkat NFAT-bla M1, carbachol, beta-lactamase ratio, 5 h; at 7.69 µM (top of the series) unless noted;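 note: carbachol stimulus at about its EC50 of 1 µM final; % is set by controls: 0 for no effect and ±100 for the full control effect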
In short: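 Jurkat cells with NFAT-driven β-lactamase reporter and co-expressed M1 receptor, stimulated with carbachol (final 1 uM, ~EC50), compound titration, 5 h at 37 °C. CCF4 loaded 1 h at RT; 460/530 nm ratio gave %activity and AC50.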

[4] = Stat Signaling Pathway (AID 446); conditions: ME-180 SIE beta-lactamase reporter, IL-6 stimulated, 5 h; at 7.69 µM (top of the series) unless noted;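 note: ME-180 cervical cancer cells given 40 pM IL-6 alongside compound; SIE-controlled beta-lactamase reporter measured as 460/530 nm FRET emission ratio; % is set by controls: 0 for no effect and ±100 for the full control effect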
In short: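 Compound effects on IL-6-induced STAT reporter activity were measured in ME-180 cells. After overnight culture, cells were co-treated with 40 pM IL-6 for 5 hrs before beta-lactamase substrate loading at room temperature.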

[5] = target: Glucocorticoid receptor (Homo sapiens) (UniProt P04150); assay: GR-EFC Redistribution (AID 451; calls by dose curve; note: potency is the fitted concentration of half-maximal effect); conditions: CHO-K1 GR-EFC translocation, beta-gal luminescence, 2 h
Chain of Glucocorticoid receptor (Homo sapiens) (P04150 whole entry, looked up, the tested form may be a part): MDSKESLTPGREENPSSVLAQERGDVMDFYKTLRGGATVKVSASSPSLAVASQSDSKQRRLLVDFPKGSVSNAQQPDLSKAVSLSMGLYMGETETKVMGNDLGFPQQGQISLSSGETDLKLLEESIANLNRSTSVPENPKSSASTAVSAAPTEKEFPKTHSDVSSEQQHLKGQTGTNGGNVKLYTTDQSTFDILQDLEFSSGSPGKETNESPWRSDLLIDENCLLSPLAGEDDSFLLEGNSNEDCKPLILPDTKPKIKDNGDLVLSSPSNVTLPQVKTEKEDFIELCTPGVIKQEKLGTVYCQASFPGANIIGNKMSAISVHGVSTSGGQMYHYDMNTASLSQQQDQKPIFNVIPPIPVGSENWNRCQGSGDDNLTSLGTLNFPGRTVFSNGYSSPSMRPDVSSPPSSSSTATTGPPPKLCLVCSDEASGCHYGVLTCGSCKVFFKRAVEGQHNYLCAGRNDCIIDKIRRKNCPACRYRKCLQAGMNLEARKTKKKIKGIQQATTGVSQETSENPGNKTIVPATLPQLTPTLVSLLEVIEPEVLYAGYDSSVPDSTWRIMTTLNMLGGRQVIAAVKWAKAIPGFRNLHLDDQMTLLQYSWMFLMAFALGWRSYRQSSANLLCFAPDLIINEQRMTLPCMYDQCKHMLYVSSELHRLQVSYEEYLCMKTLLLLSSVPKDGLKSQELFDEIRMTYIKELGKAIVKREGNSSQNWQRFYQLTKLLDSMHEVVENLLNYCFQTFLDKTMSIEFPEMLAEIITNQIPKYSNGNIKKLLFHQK
In short: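 CHO-K1 cells expressing nuclear EA and GR-ED fragments of b-gal; compounds titrated up to 46 uM final, 2 h at 37 C. GR nuclear translocation read as complemented b-gal luminescence after 1 h RT detection.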

[6] = target: Mitogen-activated protein kinase 10 (Mus musculus) (UniProt Q61831); assay: JNK3 AlphaScreen Assay (AID 530);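 note: kinase came from lysate of stimulated human HepG2 cells; signal reports phosphorylation of biotinylated GST-cJun 1-79 at Ser73 with 10 µM ATP; % is set by controls: 0 for no effect and ±100 for the full control effect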
In short: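 HepG2 lysate (IL-1b/TNFa pre-activated) + biotin-GST-cJun 1-79 + anti-pSer73 cJun; cpd titration, 15 min RT; ATP 10 uM start; Tris pH 7.6, MgCl2, DTT, vanadate; beads in EDTA buffer; AlphaScreen.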

[7] = target: 3',5'-cyclic-AMP phosphodiesterase 4B (Homo sapiens) (UniProt Q07343); assay: qHTS Assay for Inhibitors of PDE-IV (AID 607; active = well fitted activation curve with a large enough effect in the main read-out, with a control signal flat, not every such curve was filed as active; note: % of control where 0% means no effect)
Chain of 3',5'-cyclic-AMP phosphodiesterase 4B (Homo sapiens) (Q07343 whole entry, looked up): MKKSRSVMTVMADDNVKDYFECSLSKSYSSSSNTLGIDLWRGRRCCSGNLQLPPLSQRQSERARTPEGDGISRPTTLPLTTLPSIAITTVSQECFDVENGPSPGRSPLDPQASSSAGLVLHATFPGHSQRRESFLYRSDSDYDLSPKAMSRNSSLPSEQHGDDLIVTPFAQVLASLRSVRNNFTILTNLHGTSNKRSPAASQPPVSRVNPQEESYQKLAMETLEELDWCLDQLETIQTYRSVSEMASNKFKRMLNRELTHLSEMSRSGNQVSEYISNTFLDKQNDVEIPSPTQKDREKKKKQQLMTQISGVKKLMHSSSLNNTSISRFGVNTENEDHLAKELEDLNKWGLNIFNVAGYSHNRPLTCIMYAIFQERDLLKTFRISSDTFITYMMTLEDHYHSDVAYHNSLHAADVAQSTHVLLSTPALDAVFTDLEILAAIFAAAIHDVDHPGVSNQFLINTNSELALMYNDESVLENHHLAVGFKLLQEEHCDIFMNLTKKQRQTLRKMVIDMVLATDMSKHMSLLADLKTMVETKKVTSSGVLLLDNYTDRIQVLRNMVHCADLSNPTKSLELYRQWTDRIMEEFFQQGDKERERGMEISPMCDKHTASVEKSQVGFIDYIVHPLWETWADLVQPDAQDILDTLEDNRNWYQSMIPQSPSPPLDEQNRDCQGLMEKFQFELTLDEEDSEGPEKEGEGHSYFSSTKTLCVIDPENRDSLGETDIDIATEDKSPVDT
In short: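 ACTOne HEK293 cells carry a modified cAMP-gated CNG channel and express endogenous PDE4; plated 1000 cells/well, compounds up to 22.9 uM final. Membrane-potential dye fluorescence (ex 535/em 590) was read; parental cells received 10 uM forskolin + 100 uM RO 20-1724.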

[8] = qHTS Assay for Lipid Storage Modulators (AID 1519; calls by dose curve); conditions: Drosophila S3 cells, BODIPY lipid droplet/cell ratio, laser cytometry, cells loaded with oleic acid; for activity change, negative = inhibition: at 57.5 µM (top of the series)
In short: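 Cells seeded at 5,000 per well were treated with compounds over a concentration series and loaded with oleic acid (400 uM, as added). Lipid droplet fluorescence (488 nm excitation, 500-530 nm channel) was read by laser-scanning cytometry and normalized to 20 uM Triacsin C.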

[9] = Primary qHTS for small molecule stabilizers of the endoplasmic reticulum resident proteome: Secreted ER Calcium Modulated Protein (SERCaMP) assay (AID 1508630; active = well fitted curve in the direction sought with a large enough effect; an effect the other way counts as inactive or inconclusive; note: % is set by controls: 0 for no effect and ±100 for the full control effect)
In short: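 The SH-SY5Y reporter protocol was run at 3 concentrations up to 38.3 uM (primary) or 11 concentrations (follow-up): 16 h compound, 100 nM thapsigargin for 4 h, then extracellular luciferase luminescence.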

[10] = target: Cytochrome P450 2C19 (Homo sapiens) (UniProt P33261); assay: qHTS Assay for Inhibitors and Substrates of Cytochrome P450 2C19 (AID 899; active = well fitted curve in the direction sought with a large enough effect; an effect the other way counts as inactive or inconclusive; note: % is set by controls: 0 for no effect and ±100 for the full control effect; nearly all actives have a fitted effect of over 60% in size)
Chain of Cytochrome P450 2C19 (Homo sapiens) (P33261 whole entry, looked up): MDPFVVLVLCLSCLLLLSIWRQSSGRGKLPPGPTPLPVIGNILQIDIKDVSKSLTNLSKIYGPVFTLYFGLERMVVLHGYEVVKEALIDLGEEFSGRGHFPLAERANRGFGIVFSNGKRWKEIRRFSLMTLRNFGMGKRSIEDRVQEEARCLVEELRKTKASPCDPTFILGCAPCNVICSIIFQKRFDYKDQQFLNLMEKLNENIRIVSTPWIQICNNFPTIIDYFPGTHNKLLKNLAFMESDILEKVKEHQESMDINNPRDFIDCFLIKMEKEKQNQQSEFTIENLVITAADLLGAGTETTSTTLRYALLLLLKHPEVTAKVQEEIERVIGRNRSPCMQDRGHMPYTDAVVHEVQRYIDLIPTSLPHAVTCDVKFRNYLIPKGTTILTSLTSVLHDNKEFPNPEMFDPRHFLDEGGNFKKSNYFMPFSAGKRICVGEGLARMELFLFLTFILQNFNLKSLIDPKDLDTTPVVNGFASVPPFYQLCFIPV
In short: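 5 nM human CYP2C19 with 10uM Luciferin-H EGE (at KM) in 50mM KPO4, compound preincubated 10 min at 37C, then NADPH regeneration for 60 min at 37C. Luciferin read by luminescence after detection reagent; normalized to 57uM ketoconazole as full inhibition.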

[11] = target: Lysosomal acid glucosylceramidase (Homo sapiens) (UniProt P04062); assay: Glucocerebrosidase-p2 (AID 348; in the data active = potency below about 10 µM; note: potency is the fitted concentration of half-maximal effect); conditions: purified GBA, blue fluorogenic substrate, 40 min
Chain of Lysosomal acid glucosylceramidase (Homo sapiens) (P04062 whole entry, looked up): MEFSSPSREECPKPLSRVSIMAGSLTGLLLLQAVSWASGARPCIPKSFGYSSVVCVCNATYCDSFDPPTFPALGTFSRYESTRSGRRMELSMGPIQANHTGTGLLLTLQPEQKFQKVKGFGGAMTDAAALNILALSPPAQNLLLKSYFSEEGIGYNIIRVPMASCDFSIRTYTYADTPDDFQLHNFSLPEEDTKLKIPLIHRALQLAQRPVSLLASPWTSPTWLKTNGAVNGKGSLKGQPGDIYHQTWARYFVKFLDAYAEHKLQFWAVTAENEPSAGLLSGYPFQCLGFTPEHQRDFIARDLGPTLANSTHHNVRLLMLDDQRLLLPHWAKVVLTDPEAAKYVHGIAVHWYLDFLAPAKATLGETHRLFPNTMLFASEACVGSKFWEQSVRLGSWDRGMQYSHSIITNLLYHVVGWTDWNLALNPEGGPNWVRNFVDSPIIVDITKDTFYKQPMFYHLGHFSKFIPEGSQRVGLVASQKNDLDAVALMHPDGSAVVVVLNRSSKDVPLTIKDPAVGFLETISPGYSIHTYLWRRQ
In short: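 Normal human glucocerebrosidase (0.2 nM) with blue fluorogenic substrate (80 uM final) in citrate/phosphate pH 5.9 with 10mM sodium taurocholate, 0.01% tween-20; 40 min RT, NaOH/glycine stop; fluorescence Ex 365/Em 440; AC50 from a titration from 0.6 nM upwards.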

[12] = target: Glucocorticoid receptor (Homo sapiens) (UniProt P04150); assay: GR-GFP Redistribution (AID 450;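 active = compounds whose dose series gives a full or clear partial fitted curve of increased nuclear translocation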; note: potency is the fitted concentration of half-maximal effect); conditions: U2OS GR-GFP nuclear translocation, laser cytometry, 2 h
[13] = target: Cytochrome P450 3A4 (Homo sapiens) (UniProt P08684); assay: qHTS Assay for Activators of Cytochrome P450 3A4 (AID 885; active = well fitted curve in the direction sought with a large enough effect; an effect the other way counts as inactive or inconclusive; note: nearly all actives have a fitted effect of over 65% in size)
Chain of Cytochrome P450 3A4 (Homo sapiens) (P08684 whole entry, looked up): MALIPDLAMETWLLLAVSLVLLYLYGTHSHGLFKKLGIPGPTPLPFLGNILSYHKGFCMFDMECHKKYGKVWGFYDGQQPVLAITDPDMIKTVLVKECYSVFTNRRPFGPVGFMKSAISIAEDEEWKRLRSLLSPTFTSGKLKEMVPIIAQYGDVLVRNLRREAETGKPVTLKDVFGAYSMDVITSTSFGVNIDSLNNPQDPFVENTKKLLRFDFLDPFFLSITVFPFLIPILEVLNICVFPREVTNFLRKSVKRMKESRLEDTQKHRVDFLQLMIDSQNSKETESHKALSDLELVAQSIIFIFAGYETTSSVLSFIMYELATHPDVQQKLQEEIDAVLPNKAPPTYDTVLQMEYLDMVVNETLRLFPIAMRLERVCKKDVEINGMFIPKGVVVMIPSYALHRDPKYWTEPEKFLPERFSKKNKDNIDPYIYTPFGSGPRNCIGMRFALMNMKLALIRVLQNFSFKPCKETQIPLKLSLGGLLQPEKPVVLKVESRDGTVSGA
In short: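 CYP3A4 activity: Luciferin-PPXE O-dealkylation, 25uM substrate, 200mM KPO4, RT throughout. Read-out is luciferase luminescence; higher values reflect activation.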

[14] = Confirmation and Secondary Assay for Modulators of Hemoglobin Beta Chain Splicing at IVS2 654 locus (AID 910; active = well fitted curve in the direction sought with a large enough effect; an effect the other way counts as inactive or inconclusive;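 note: HeLa cells stably carrying EGFP split by mutant beta-globin IVS2-654 intron; % of control where 0% means no effect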)
In short: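 HeLa cells stably expressing EGFP interrupted by β-globin IVS2-654 intron, seeded overnight in Opti-MEM/2% FCS, then treated 2 days at 37 °C. Restored splicing read as total peak GFP intensity per well by laser scanning cytometry (488 nm excitation, 500–520 nm emission); 500 nM antisense PNA as control.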

[15] = qHTS Assay for Identification of Small Molecule Agonists for Hypoxia Response Element Signaling Pathway (AID 914; active = well fitted activation curve with a large enough effect in the signal ratio, with a control signal flat, not every such curve was filed as active; the % refers to the signal ratio; note: % of control where 0% means no effect); conditions: ME-180 (cervical carcinoma) HRE-bla reporter, beta-lactamase ratio, CoCl2, 17 h; activation: stronger effect = higher value
In short: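 HRE-bla ME-180 cells with beta-lactamase reporter under hypoxia response element, compounds with EC50 CoCl2 for 17 hours at 37 C. CCF4 substrate, 460nm/530nm emission ratio gave %Activity; AC50 from titration series.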

[16] = Confirmation and Secondary Assay for Modulators of Hemoglobin Beta Chain Splicing at IVS2 705 locus (AID 930; active = well fitted curve in the direction sought with a large enough effect; an effect the other way counts as inactive or inconclusive;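 note: HeLa cells stably expressing the EGFP-705 splicing reporter; GFP fluorescence per well restored by corrected splicing of the IVS2-705 intron in EGFP; % of control where 0% means no effect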)
In short: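 HeLa cells stably carrying EGFP interrupted by mutant beta-globin intron 2 (IVS2-705) treated 2 days at 37C with compound; 500 nM antisense PNA as control. Correct splicing read as total peak GFP intensity per well by laser-scanning cytometry.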

[17] = target: Ubiquitin carboxyl-terminal hydrolase 1 (Homo sapiens) (UniProt O94782); assay: Inhibitors of USP1/UAF1: Pilot qHTS (AID 504865; active = well fitted curve in the direction sought with a large enough effect; an effect the other way counts as inactive or inconclusive;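 note: rhodamine fluorescence freed from ubiquitin-rhodamine substrate followed over time; top concentration of the series differs between compounds; % is set by controls: 0 for no effect and ±100 for the full control effect; nearly all actives have a fitted effect of over 35% in size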)
Chain of Ubiquitin carboxyl-terminal hydrolase 1 (Homo sapiens) (O94782 whole entry, looked up): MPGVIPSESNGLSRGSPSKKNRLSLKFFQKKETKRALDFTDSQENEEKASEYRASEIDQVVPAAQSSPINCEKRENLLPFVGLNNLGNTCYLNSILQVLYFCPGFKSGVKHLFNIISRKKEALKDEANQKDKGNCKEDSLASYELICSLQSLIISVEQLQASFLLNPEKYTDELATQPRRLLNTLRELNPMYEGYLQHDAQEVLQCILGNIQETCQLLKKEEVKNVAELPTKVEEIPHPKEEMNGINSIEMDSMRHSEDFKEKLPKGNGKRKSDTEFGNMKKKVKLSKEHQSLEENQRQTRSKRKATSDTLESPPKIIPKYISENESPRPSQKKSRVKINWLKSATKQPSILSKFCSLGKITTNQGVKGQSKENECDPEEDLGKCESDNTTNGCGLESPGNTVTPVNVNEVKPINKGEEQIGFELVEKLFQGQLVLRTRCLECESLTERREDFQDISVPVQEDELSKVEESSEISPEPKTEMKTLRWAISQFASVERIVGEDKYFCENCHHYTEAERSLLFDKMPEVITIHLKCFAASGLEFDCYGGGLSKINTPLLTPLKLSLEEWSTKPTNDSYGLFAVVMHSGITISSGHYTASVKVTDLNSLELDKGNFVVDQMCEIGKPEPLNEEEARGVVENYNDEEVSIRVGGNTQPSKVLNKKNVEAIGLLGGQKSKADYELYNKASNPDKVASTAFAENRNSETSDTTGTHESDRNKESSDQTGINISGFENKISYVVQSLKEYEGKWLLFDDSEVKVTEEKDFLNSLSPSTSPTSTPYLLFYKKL
In short: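 In 50mM HEPES pH 7.8 containing 0.5mM EDTA, 1mM TCEP, 0.1 mg/ml BSA and 0.01% Tween-20, 1nM USP1/UAF1 is exposed to compound for 15 min, then Ub-Rho (150nM final) is added and fluorescence is read over time.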

[18] = measured here: cell count channel max response
[19] = measured here: lipid channel max response

SMILES	activity change, negative = inhibition [1]	Potency [2]	activity change, negative = inhibition [3]	activity, negative = inhibition [4]	Potency [5]	outcome [6]	Potency [7]	activity change, negative = inhibition [8]	max response [8, 18] [%]	max response [8, 19] [%]	Potency [9]	Potency [10]	Potency [11]	Potency [12]	Potency [13]	outcome [14]	activation [15]	outcome [16]	Potency [17]
CC(=O)N1CCC2(CCN(Cc3cc(C(F)(F)F)cc(C(F)(F)F)c3)CC2)CC1	-20.5% (inactive)	15.8 µM (active)	-19.4% (inactive)	8.31% (inactive)	> 46 µM (inactive)	inactive	inactive	2.13% (inactive)	6.37	10.7	inactive	–	–	–	–	–	–	–	–
CC(=O)N1CCC2(CC1)CN(c1ccccc1)C2	10.4% (inactive)	inactive	3.05% (inactive)	10.3% (inactive)	> 46 µM (inactive)	inactive	inactive	6.65% (inactive)	16.4	26.6	inactive	inactive	–	–	–	–	–	–	–
FC(F)(F)c1cc(CN2CC3(CCNCC3)C2)cc(C(F)(F)F)c1	-6.77% (inactive)	inactive	10.6% (inactive)	3.31% (inactive)	> 46 µM (inactive)	inactive	inactive	–	–	–	inactive	–	> 11.4 µM (inactive)	–	–	–	–	–	–
CNc1ncncc1-c1ccccc1OC	-10.6% (inactive)	1.58 µM (active)	8.73% (inactive)	6.99% (inactive)	> 46 µM (inactive)	inactive	inactive	–	–	–	inactive	–	> 11.4 µM (inactive)	> 46 µM (inactive)	inactive	inactive	5.66% (inactive)	inactive	inactive

Source: PubChem BioAssay (NCATS)
